PubChem BioAssay AID1159580 (chemical genetic matrix, 2015)
“And” between values parts separate entries of the source, which are not always exact repeats. Identical values can stand only once. About 2,000 (36%) of roughly 5,500 compounds were called active. Not shown: some 18% with an inconclusive outcome. Cut-off read from the data, not from the text of the source: active = normalized growth mostly below about 0.91 (no sharp cut-off); inconclusive = no clear call, values can overlap the other calls; inactive = mostly above about 0.92. The list shows a part of the results.

Assay: chemical genetic growth profiling, strain panel (AID 1159580);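 note: tested at 20 µM; growth read once vehicle control cultures reached saturation at 30 °C; 1 = growth at the plate median or of vehicle wells; lower values mean less growth of the strain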
Conditions: S. cerevisiae deletion strains, growth OD

Measured: normalized growth

NC[C@H]1O[C@H](O[C@H]2[C@H](O)[C@@H](O[C@H]3O[C@H](CO)[C@@H](O)[C@H](N)[C@H]3O)[C@H](N)C[C@@H]2N)[C@H](N)[C@@H](O)[C@@H]1O
inactive: locus YAL021C, strain ccr4, active compounds read low 0.999 | locus YAL026C, strain drs2, active compounds read low 0.992 | locus YAL030W, strain snc1, active compounds read low 0.996 | locus YBL061C, strain skt5, active compounds read low 0.992 | locus YBR009C, strain hhf1, active compounds read low 1.03 | locus YBR021W, strain FUR4, active compounds read low 0.902 | locus YBR023C, strain chs3, active compounds read low 1 | locus YBR171W, strain sec66, active compounds read low 0.989 | locus YBR229C, strain ROT2, active compounds read low 0.995 | locus YBR231C, strain swc5, active compounds read low 0.997 | locus YBR279W, strain paf1, active compounds read low 0.993 | locus YCL011C, strain gbp2, active compounds read low 0.998 | locus YCL016C, strain dcc1, active compounds read low 1.01 | locus YCL029C, strain bik1, active compounds read low 0.977 | locus YCL061C, strain MRC1, active compounds read low 0.993 | locus YCL069W, strain vba3, active compounds read low 0.989 | locus YCR088W, strain abp1, active compounds read low 0.992 | locus YDL005C, strain med2, active compounds read low 0.992 | locus YDL035C, strain GPR1, active compounds read low 0.99 | locus YDL040C, strain nat1, active compounds read low 0.997 | locus YDL074C, strain BRE1, active compounds read low 0.955 | locus YDL101C, strain DUN1, active compounds read low 0.991 | locus YDL185W, strain tfp1, active compounds read low 0.95 | locus YDL192W, strain arf1, active compounds read low 1 | locus YDR001C, strain nth1, active compounds read low 0.989 | locus YDR069C, strain doa4, active compounds read low 0.99 | locus YDR101C, strain arx1, active compounds read low 0.943 | locus YDR137W, strain rgp1, active compounds read low 1.01 | locus YDR150W, strain NUM1, active compounds read low 0.98 | locus YDR159W, strain sac3, active compounds read low 0.983 | locus YDR162C, strain NBP2, active compounds read low 1.01 | locus YDR195W, strain ref2 0.937 | locus YDR297W, strain sur2, active compounds read low 0.986 | locus YDR318W, strain mcm21, active compounds read low 1 | locus YDR334W, strain swr1, active compounds read low 0.985 | locus YDR335W, strain msn5, active compounds read low 0.994 | locus YDR388W, active compounds read low 0.98 | locus YDR392W, strain spt3, active compounds read low 1.04 | locus YDR502C, strain sam2, active compounds read low 1.01 | locus YEL003W, strain gim4, active compounds read low 0.991 | locus YEL037C, strain rad23, active compounds read low 1 | locus YEL061C, strain CIN8 (second series), active compounds read low 0.982 | locus YEL061C, strain CIN8, active compounds read low 0.996 | locus YER015W, strain faa2, active compounds read low 1 | locus YER016W, strain bim1, active compounds read low 0.988 | locus YER110C, active compounds read low 0.957 | locus YER111C, strain swi4, active compounds read low 0.998 | locus YER155C, strain BEM2 (second series), active compounds read low 0.993 | locus YER155C, strain BEM2, active compounds read low 0.994 | locus YER167W, strain BCK2, active compounds read low 1 | locus YFR010W, strain ubp6, active compounds read low 0.987 | locus YGL078C, strain dbp3, active compounds read low 0.99 | locus YGL086W, strain mad1, active compounds read low 0.952 | locus YGL167C, strain pmr1, active compounds read low 1 | locus YGL173C, strain kem1, active compounds read low 0.99 | locus YGL227W, strain vid30, active compounds read low 0.984 | locus YGL240W, strain doc1, active compounds read low 0.985 | locus YGL248W, strain PDE1, active compounds read low 1.02 | locus YGL253W, strain hxk2, active compounds read low 0.993 | locus YGR078C, strain PAC10, active compounds read low 1.01 | locus YGR135W, strain pre9, active compounds read low 1.01 | locus YGR252W, strain gcn5, active compounds read low 1.18 | locus YHR013C, strain ard1, active compounds read low 1 | locus YHR027C, strain rpn1, active compounds read low 0.989 | locus YHR030C, strain SLT2, active compounds read low 0.978 and 1.08 | locus YHR079C, strain IRE1 (second series), active compounds read low 0.974 | locus YHR079C, strain IRE1, active compounds read low 1.07 | locus YHR094C, strain hxt1, active compounds read low 0.992 | locus YHR129C, strain ARP1, active compounds read low 0.997 | locus YHR142W, strain chs7, active compounds read low 0.991 | locus YHR200W, strain rpn10, active compounds read low 0.98 | locus YIL066C, strain RNR3, active compounds read low 0.99 | locus YIL073C, strain SPO22, active compounds read low 0.915 | locus YIL125W, strain kgd1, active compounds read low 0.974 | locus YIR030C, strain dcg1, active compounds read low 1 | locus YJL092W, strain hpr5, active compounds read low 0.986 | locus YJL095W, strain BCK1 (second series), active compounds read low 0.994 | locus YJL095W, strain BCK1, active compounds read low 1.04 and 1.07 | locus YJL115W, strain asf1, active compounds read low 0.988 | locus YJL129C, strain trk1, active compounds read low 0.988 | locus YJL134W, strain LCB3, active compounds read low 0.976 | locus YJL154C, strain vps35, active compounds read low 0.994 | locus YJL164C, strain tpk1, active compounds read low 1 | locus YJL166W, strain qcr8, active compounds read low 0.996 | locus YJL168C, strain set2, active compounds read low 0.984 | locus YJL187C, strain SWE1 (second series), active compounds read low 1.01 | locus YJR043C, strain POL32, active compounds read low 1.01 | locus YJR066W, strain TOR1, active compounds read low 1.02 | locus YKL009W, strain mrt4, active compounds read low 0.97 | locus YKL068W, active compounds read low 0.966 | locus YKL085W, strain MDH1 (second series), active compounds read low 0.993 | locus YKL085W, strain MDH1, active compounds read low 0.993 | locus YKL160W, strain elf1, active compounds read low 0.994 | locus YKR001C, strain vps1, active compounds read low 0.986 | locus YKR026C, strain gcn3, active compounds read low 0.984 | locus YKR091W, strain srl3, active compounds read low 0.983 | locus YLL001W, strain dnm1, active compounds read low 0.988 | locus YLL026W, active compounds read low 1 | locus YLL041C, strain sdh2, active compounds read low 1.01 | locus YLR027C, strain aat2, active compounds read low 0.999 | locus YLR039C, strain RIC1, active compounds read low 1.01 | locus YLR058C, strain SHM2, active compounds read low 0.999 | locus YLR102C, strain apc9, active compounds read low 0.973 | locus YLR113W, strain HOG1, active compounds read low 1.04 | locus YLR221C, strain rsa3, active compounds read low 0.997 | locus YLR258W, strain gsy2, active compounds read low 0.995 | locus YLR262C, strain YPT6 (second series), active compounds read low 1.02 | locus YLR262C, strain YPT6, active compounds read low 0.984 | locus YLR268W, strain sec22, active compounds read low 0.959 | locus YLR320W, strain mms22, active compounds read low 1 | locus YLR330W, strain CHS5, active compounds read low 0.984 | locus YLR342W, strain FKS1 (second series), active compounds read low 0.999 | locus YLR342W, strain FKS1, active compounds read low 0.988 | locus YLR357W, strain rsc2, active compounds read low 0.992 | locus YLR370C, strain arc18, active compounds read low 1.02 | locus YLR371W, strain rom2, active compounds read low 0.996 | locus YLR384C, strain iki3, active compounds read low 1.01 | locus YLR418C, strain cdc73, active compounds read low 1.06 | locus YML016C, strain PPZ1, active compounds read low 0.992 | locus YML032C, strain rad52, active compounds read low 1.04 | locus YML120C, strain ndi1, active compounds read low 0.994 | locus YML124C, strain tub3, active compounds read low 0.991 | locus YMR058W, strain fet3, active compounds read low 0.997 | locus YMR078C, strain ctf18, active compounds read low 1.01 | locus YMR125W, strain sto1, active compounds read low 1.01 | locus YMR129W, active compounds read low 0.99 | locus YMR205C, strain PFK2, active compounds read low 1 | locus YMR223W, strain ubp8, active compounds read low 1.02 | locus YMR231W, strain pep5, active compounds read low 0.997 | locus YMR263W, strain SAP30, active compounds read low 0.992 | locus YMR307W, strain GAS1, active compounds read low 1.16 | locus YNL067W, strain RPL9B, active compounds read low 1.01 | locus YNL071W, strain lat1, active compounds read low 0.998 | locus YNL183C, strain NPR1, active compounds read low 1.02 | locus YNL209W, strain ssb2, active compounds read low 0.992 | locus YNL233W, strain BNI4, active compounds read low 1.01 | locus YNL248C, strain rpa49, active compounds read low 1 | locus YNL250W, strain rad50, active compounds read low 0.96 | locus YNL271C, strain bni1, active compounds read low 0.997 | locus YNL298W, strain CLA4, active compounds read low 0.984 | locus YNL307C, strain MCK1, active compounds read low 0.981 | locus YNL322C, strain KRE1 (second series), active compounds read low 1 | locus YNR049C, strain mso1, active compounds read low 1.02 | locus YNR052C, strain pop2, active compounds read low 1 | locus YOL012C, strain htz1 1.19 | locus YOL147C, strain pex11, active compounds read low 0.989 | locus YOR001W, strain rrp6, active compounds read low 1.01 | locus YOR061W, strain CKA2, active compounds read low 1 | locus YOR069W, strain VPS5, active compounds read low 0.986 | locus YOR070C, strain gyp1, active compounds read low 1.01 | locus YOR080W, strain dia2, active compounds read low 1 | locus YOR083W, strain WHI5, active compounds read low 1.01 | locus YOR106W, strain vam3, active compounds read low 1.02 | locus YOR136W, strain idh2, active compounds read low 0.972 | locus YOR184W, strain ser1, active compounds read low 0.972 | locus YOR231W, strain MKK1, active compounds read low 1.04 | locus YOR265W, strain rbl2, active compounds read low 1 | locus YOR270C, strain vph1, active compounds read low 0.968 | locus YOR290C, strain snf2, active compounds read low 1 | locus YOR316C, strain cot1, active compounds read low 0.978 | locus YPL051W, strain arl3, active compounds read low 1 | locus YPL055C, strain LGE1, active compounds read low 1.01 | locus YPL078C, strain atp4, active compounds read low 1.02 | locus YPL106C, strain sse1, active compounds read low 1.01 | locus YPL240C, strain hsp82, active compounds read low 0.988 | locus YPL256C, strain CLN2, active compounds read low 1.08 | locus YPR119W, strain clb2, active compounds read low 0.993 | locus YPR141C, strain kar3, active compounds read low 0.982 | locus YPR163C, strain tif3, active compounds read low 0.998 | locus YPR167C, strain met16, active compounds read low 0.991 | strain wtn01, active compounds read low 0.948
